{
  "source": "the OligoGym collection",
  "data": [
    {"target": "CIRBP", "test": "pooled miR-30 sensor sort-seq; sequence = guide strand", "conditions": "shRNA", "values": [
      {"sequence": "TCACTGTAGCCACCACTCTGAC", "sensor-assay potency score (higher = more potent)": -1.45},
      {"sequence": "TAACTGTCGTAACTGTCTCTGT", "sensor-assay potency score (higher = more potent)": 0.0429},
      {"sequence": "TAGCCACCACTCTGACTCCGGC", "sensor-assay potency score (higher = more potent)": -0.921},
      {"sequence": "TTGCCTGCCTGGTCTACTCGGA", "sensor-assay potency score (higher = more potent)": -0.263},
      {"sequence": "TCGTCAATGTTCTCAAAGGTGA", "sensor-assay potency score (higher = more potent)": -0.799},
      {"sequence": "AACTGTCGTAACTGTCTCTGTA", "sensor-assay potency score (higher = more potent)": 0.0143},
      {"sequence": "TTAGCGTCGTCAATGTTCTCAA", "sensor-assay potency score (higher = more potent)": -0.0271},
      {"sequence": "TAGTAGTCTCTGGAGCCTCCGT", "sensor-assay potency score (higher = more potent)": -1.12}
    ]},
    {"target": "CLCN5", "test": "pooled miR-30 sensor sort-seq; sequence = guide strand", "conditions": "shRNA", "values": [
      {"sequence": "TATAGCACCAACAGCCATGCTA", "sensor-assay potency score (higher = more potent)": -0.0804},
      {"sequence": "TTCCTGTATTTGTTGAAGCAGT", "sensor-assay potency score (higher = more potent)": -0.859},
      {"sequence": "TTTGCTTGTGTTGAAACGGTTC", "sensor-assay potency score (higher = more potent)": -0.272},
      {"sequence": "TTAAGTCTGTCATCCAATGAGC", "sensor-assay potency score (higher = more potent)": -1.29},
      {"sequence": "TTTCATCACATCCATTGCCAGG", "sensor-assay potency score (higher = more potent)": -1.34},
      {"sequence": "TCTTATGAGCAAACTCTTCTTT", "sensor-assay potency score (higher = more potent)": -0.0775},
      {"sequence": "TTGATAACCAGAGTCCACTTAC", "sensor-assay potency score (higher = more potent)": -0.327},
      {"sequence": "AAAAGCATCACTCACACTGTGA", "sensor-assay potency score (higher = more potent)": -0.413},
      {"sequence": "TATATGCTTTAACACATCCTTT", "sensor-assay potency score (higher = more potent)": -1.04},
      {"sequence": "TAGCTGACCTCTTCAAGGCTGA", "sensor-assay potency score (higher = more potent)": -0.234},
      {"sequence": "TGCTATAGCACCAACAGCCATG", "sensor-assay potency score (higher = more potent)": -1.3},
      {"sequence": "TATAGTAATGACAATTTTCAGT", "sensor-assay potency score (higher = more potent)": -0.57},
      {"sequence": "TTGAAATCATCATAGGTCCCTA", "sensor-assay potency score (higher = more potent)": -0.0127},
      {"sequence": "TTTTATTGGTAATCTCTCGGTG", "sensor-assay potency score (higher = more potent)": -0.249},
      {"sequence": "TTTGTCTCTCTCTTCAAAGGTG", "sensor-assay potency score (higher = more potent)": -0.196},
      {"sequence": "TTTAACACATCCTTTTTGGTAA", "sensor-assay potency score (higher = more potent)": -0.176},
      {"sequence": "TTCCACAGTCATACTGTCCTGA", "sensor-assay potency score (higher = more potent)": 0.719},
      {"sequence": "TCAAACCAGCTAACGAACCTGA", "sensor-assay potency score (higher = more potent)": -0.258},
      {"sequence": "TTTATTGGTAATCTCTCGGTGC", "sensor-assay potency score (higher = more potent)": 0.182},
      {"sequence": "TATAACAGGATACTTGCCCAAC", "sensor-assay potency score (higher = more potent)": -1.3},
      {"sequence": "TTGAGGGGAAAATAGTAGCTGA", "sensor-assay potency score (higher = more potent)": -0.729}
    ]},
    {"target": "CLDN16", "test": "pooled miR-30 sensor sort-seq; sequence = guide strand", "conditions": "shRNA", "values": [
      {"sequence": "TAGAATATCTGCAGTAATCATC", "sensor-assay potency score (higher = more potent)": -0.742},
      {"sequence": "AAATATATTGTGCAAAACCAAA", "sensor-assay potency score (higher = more potent)": -1.81},
      {"sequence": "TCTGCAGTAATCATCAACGCTC", "sensor-assay potency score (higher = more potent)": -0.0383},
      {"sequence": "TTAAAAAGATATAAGCAGCAGG", "sensor-assay potency score (higher = more potent)": -0.367},
      {"sequence": "TACATTTTGGCCGTCTCTGTGC", "sensor-assay potency score (higher = more potent)": -0.539},
      {"sequence": "TAGAACGTTCCACATACACATC", "sensor-assay potency score (higher = more potent)": -1.34},
      {"sequence": "AATATCTGCAGTAATCATCAAC", "sensor-assay potency score (higher = more potent)": -0.661},
      {"sequence": "AAGAATAATACAAACAGGCTGT", "sensor-assay potency score (higher = more potent)": 0.277},
      {"sequence": "TTTACTTTTTCTCACGCCCTGC", "sensor-assay potency score (higher = more potent)": -0.567},
      {"sequence": "TTTGTGACGCATTCCCACCAGA", "sensor-assay potency score (higher = more potent)": -0.822},
      {"sequence": "TTCTCTCAGGTCCAACATCTTT", "sensor-assay potency score (higher = more potent)": -1.61}
    ]}
  ]
}
